In ChEMBL document CHEMBL4888484, “Replenishing the malaria drug discovery pipeline: Screening and hit evaluation of the MMV Hit Generation Library 1 (HGL1) against asexual blood stage Plasmodium falciparum ,using a nano luciferase reporter read-out” (2022):
Screen size: about 150,000 compounds; about 540 (0.36%) showed an effect of 50% or more. The sample as a whole holds a higher share of strong results than the screen did.

tested on: Plasmodium falciparum; test: Primary screen in NF54 nanoGlo assay, in single point, at 2uM, 72h; a lower Z score goes with more inhibition; format: functional, Erythrocyte; conditions: timepoint 72 hour

Row | SMILES | % Inhibition [%] | Z score
1 | CCOC1CC(N(C)S(=O)(=O)c2cnc(C)s2)C12CCC2 (configuration not stated) | -5 | 0.63
2 | O=C(CN1C(=O)c2ccccc2C1=O)N1CC(=O)N2CCc3ccccc3[C@@H]2C1 | 65 | -8.85
3 | CCOC(=O)c1cn(CCc2c[nH]cn2)cc(Oc2ccccc2)c1=O | 0 | -0.09
4 | Fc1ccccc1N1CCN(C2CCN(Cc3ccncc3)CC2)CC1 | 20 | -2.44
5 | COc1ccc(C)c2sc(N(CCCn3ccnc3)C(=O)Cc3ccc(F)cc3)nc12 | 78 | -7.85
6 | CC(C)[C@@H]1CC[C@H](C)C[C@H]1OC(=O)Cn1cc(-c2ccc(Cl)cc2)[n+]2c1CCC2 | 79 | -6.99
7 | Cc1ccc(C(=O)N2CCC[C@H](CCC(=O)N3CCN(c4ccccn4)CC3)C2)s1 | -8 | 1.24
8 | O=C(Nc1ccc(Cl)cn1)c1cccc2ccccc12 | -6 | 1.15
9 | Cc1ccc(CC[C@H]2Nc3ccccc3C(c3ccccc3)(c3ccccc3)O2)o1 | 81 | -13.4
10 | O=C(Cn1nnc2ccccc21)N(Cc1cccnc1)C1(C(=O)Nc2ccc3c(c2)OCO3)CCCCC1 | 36 | -0.52
11 | CNC(=O)c1[nH]nc2c1CN(CC(=O)Nc1cccc(C)c1C)CC2 | -5 | 0.76
12 | CCc1nc2c(c(OC3CCN(C(=O)c4ccn(CC)n4)CC3)n1)CCOCC2 | -11 | 1.12
13 | CCC(=O)Nc1ccc(Oc2c(C)c(C(=O)O)nn2-c2ccccc2CC)c(S(=O)(=O)NCC(C)C)c1 | 97 | -9.77
14 | COc1ccc(-c2ccnc(N[C@H]3CCN(C4CCOCC4)C3=O)n2)cc1 | -13 | 2.48
15 | CC1=C[C@@H](c2ccc(Cl)cc2)n2nc(NC(=O)c3ccccc3)nc2N1 | -6 | 1.14
16 | CC1CCCN(C(C)CNC(=O)CCNC(=O)C2CC2C)C1 (configuration not stated) | -5 | 0.79
17 | Cc1noc(CCCC(=O)N2CCN(C3CCCC3O)CC2)n1 (configuration not stated) | -26 | 3
18 | CNC(=O)[C@@H]1C[C@H](NCc2ccccc2F)CN1CC(c1ccccc1)c1ccccc1 | 9 | -1.28
19 | CC(C)c1cc(CN(Cc2cc(C(C)C)c(O)c(C(C)C)c2)C2CCCCC2)cc(C(C)C)c1O | 95 | -12.83
20 | C[C@H](N)c1ccc(Nc2ncc3cc(-c4ccncc4)ccc3n2)cc1 | 85 | -9.36
21 | O=C(O)[C@H]1CCN(C(=O)Cn2c(COc3ccccc3)nc3ccccc32)C1 | -10 | 0.93

Row | SMILES | % Inhibition [%] | Z score
22 | CCOC(=O)c1c(CN2CCCC2)n(C)c2cc(-c3cccnc3)c(O)c(Cn3ccnc3)c12 | 58 | -10.36
23 | c1[nH]nnc1CCN1CCOC[C@@H]1CC1CCOCC1 | 5 | -1.02
24 | CCCC(=O)N1CCN(c2cc(-n3cnc(C)c3C)ncn2)CC1 | -12 | 1.96
25 | Cc1cnn(CCCNC(=O)C[C@H]2COCCN2Cc2ccc(C)o2)c1 | -20 | 2.24
26 | Cc1cc(C(=O)N[C@@H](C)c2nc(-c3cccnc3)cs2)cc(O)n1 | 51 | -3.53
27 | O=C(N[C@H]1CCN(c2cnccn2)C[C@@H]1O)c1ccc2c(c1)OCO2 | 0 | 0.01
28 | CC(C)c1ccc(CCCNS(N)(=O)=O)cc1 | 7 | -0.97
29 | Cc1ccc(S(=O)(=O)n2cc(C)[nH]c2=O)cc1 | -23 | 2.15
30 | COc1cc(Br)c(NC(=O)N(C)CC(C)C)cc1OC | -13 | 1.89
31 | CCC1=C(c2ccc(C)cc2)S(=O)(=O)N=C1N1CCC(C(=O)NC2CCC(C)CC2)CC1 (configuration not stated) | -12 | 1.49
32 | COC(=O)[C@H](CS(=O)(=O)Nc1cc(C)n(C)n1)c1ccccc1 | 3 | -0.46
33 | CC1CC(Nc2ncnc3cc(Br)ccc23)CCN1C (configuration not stated) | 97 | -8.72
34 | COc1ccc(Cl)cc1C(=O)Nc1cc(C2CC2)nn1-c1nc(C)cc(=O)[nH]1 | 63 | -6.61
35 | CC[C@@H](c1nc(-c2ccc(-n3nc(C)cc3N)cc2)no1)n1cccn1 | -2 | 0.32
36 | O=C(ON1C(=O)CCC1=O)c1cccc(F)c1 | 34 | -3.87
37 | O=C(O)C[C@@H]1CN(C(=O)c2ccc3c(c2)OCO3)C[C@@H]1c1c[nH]nn1 | -3 | 0.47
38 | Cc1nc(N(C)C)cc(N2CCN(C(=O)C3CCCC3)CC2)n1 | -17 | 1.88
39 | OC1CCCCC1N1CCc2sccc2C1 (configuration not stated) | -21 | 2.66
40 | Cc1cc(CS(=O)(=O)[C@@H](C)C(=O)NCc2ccccc2)on1 | -12 | 2.41
41 | O=S1(=O)NC[C@H](O)CNC[C@@]2(COc3cc(-c4ccccc4)ccc31)C[C@@H](O)[C@@H](O)C2 | -14 | 1.78
42 | COc1ccccc1C(=O)NC1=NN2C(=NC(c3ccc(Cl)cc3)=C[C@H]2c2ccccc2)N1 | -8 | 0.83

Row | SMILES | % Inhibition [%] | Z score
43 | Cc1noc2ncnc(N3CCC4(CC3)CC(=O)N(Cc3ccccc3)C4)c12 | -6 | 0.71
44 | Cc1ccsc1C(=O)NCCNc1ncccn1 | -7 | 0.93
45 | COc1ccc(OC)c2c(/C=C/c3c[nH]c4ccccc34)ccnc12 | -8 | 0.9
46 | CCOc1ccc(CN2CCC[C@@](F)(C(=O)N3CCOCC3)C2)cc1OC | -11 | 0.93
47 | COc1ccc(-c2nccn3cc(C(=O)N4CCCCCC4)nc23)cc1 | 51 | 0.03
48 | COc1cc(C(c2c(C)n(C)n(-c3ccccc3)c2=O)c2c(C)n(C)n(-c3ccccc3)c2=O)c(Br)c(Br)c1OCc1ccccc1 | 35 | -0.45
49 | Cn1cccc1CN(C(=O)c1cc2ccccc2[nH]1)C1CC1 | -5 | 1
50 | O=C(Cn1nnc2ccccc21)N(Cc1cccnc1)C1(C(=O)Nc2ccc3c(c2)OCO3)CCCC1 | 5 | -0.59
51 | Clc1ccc(COc2ccc(Br)cc2CNc2ccc(-c3nc4ccccc4o3)cc2)c(Cl)c1 | -39 | 4.57
52 | COc1nc(NCC2CCN(CC(C)C)CC2)ncc1F | -2 | 0.24
53 | CN(C)Cc1cc(CN(C)C)c(O)c(CCc2ccccc2)n1 | 7 | -1.36
54 | OCc1cc(CO)c(O)c(CCc2ccccc2)n1 | -7 | 1.32
55 | Cc1c(C)n(C[C@@H](O)CNC2CCCC2)c2c(Cl)cccc12 | 48 | -6.21
56 | Fc1ccccc1N1CCN(C2CCN(Cc3c[nH]c4ccccc34)CC2)CC1 | 67 | -0.71
57 | O=C1NC(=O)[C@@H]2CN(S(=O)(=O)c3cc(F)cc(Cl)c3)C[C@H]12 | 37 | 0.7
58 | C[N+]1(C/C=C/C(O)(c2ccccc2)c2ccccc2)CCCCC1 | 12 | -1.05
59 | O=C(Nc1[nH]c(=O)ncc1F)c1coc(-c2ccccc2)n1 | 80 | -14.59
60 | COc1ccc(-c2nc3c(cnn3C3CCN(C)CC3)[nH]2)cn1 | -7 | 0.9
61 | COc1cccc(C(=O)N2CCC([C@]3(CCC(C)C)NC(=O)N(CCN(C)C)C3=O)CC2)c1OC | -8 | 1.37
62 | COc1cccc(NC(=O)Cn2c(C)ccc(NS(=O)(=O)c3ccc(C)cc3)c2=O)c1 | 74 | -9.85
63 | CC(C)c1cc(=O)[nH]c(-n2nc(C3CC3)cc2NC(=O)c2ccccc2C(F)(F)F)n1 | 18 | -3.33

Row | SMILES | % Inhibition [%] | Z score
64 | CO[C@H]1COCC[C@@H]1NC(=O)c1ccc(C#CC(C)(C)O)o1 | 1 | -0.19
65 | CC(=O)c1cc(Br)ccc1NCC(=O)N(C)CCC#N | -26 | 2.93
66 | CCc1ccc(C2=C(C)C(N3CCC(C(=O)NC)CC3)=NS2(=O)=O)cc1 | -2 | 0.29
67 | O=C(NC[C@H](O)c1cccnc1)c1ncoc1C1CC1 | -7 | 0.94
68 | O=C(c1cnn(Cc2ccccc2)c1)N1CCC[C@@H]1CO | 5 | -0.66
69 | CCC(C)(CC)[C@@](O)(C#CC[N+]1(Cc2ccccc2)CCCCC1)c1ccccc1 | 38 | -1.99
70 | CC1=CN(c2ccc(Br)cc2)C(=O)N(c2ccccc2)N=C1C | -45 | 5.24
71 | Cc1nc(C(F)(F)F)c(CN(C)C[C@H]2CCOC2)s1 | -8 | 1.25
72 | CCCCN(CCCNC(=O)[C@H]1CCCN(c2ncnc3onc(C)c23)C1)Cc1ccccc1 | 5 | -0.69
73 | Cc1cc(N(C)C)ccc1NC(=O)CCN1C(=O)c2ccccc2N2C(=O)CC[C@]12C | 2 | -0.43
74 | COc1ccc(C(CO)CNC2[C@@H]3CCC[C@@H]3C2(C)C)cc1 (some centres not stated) | 0 | -0.02
75 | Cn1c(=O)c2c(-c3ccc(Br)cc3)n(-c3cccc4cccnc34)cc2n(C)c1=O | -4 | 0.72
76 | CCOc1ccc2ccccc2c1C(=O)Nc1cc(C)nn1-c1nc2c(c(=O)[nH]1)CCC2 | 92 | -17
77 | COc1ccc(Cl)cc1N(Cc1ccccc1)Cc1ccccc1 | -2 | 0.32
78 | Oc1ccccc1-c1cnc(C(F)(F)F)s1 | 93 | -17.09
79 | Cc1ccc(C)c(Cn2c(C(=O)Nc3ccccc3)cc3cc(NC(=O)c4ccco4)ccc32)c1 | 2 | -0.19
80 | COc1ccc(C(=O)N2CCN(C(=O)c3cccnc3)[C@@H](C(=O)N[C@H]3CCCNC3=O)C2)cc1 | -7 | 1.08
81 | C=C1C(C)C2C(Cc3c[nH]c4ccccc34)NC(=O)C23C(=O)CC(O)C(O)CC(C)C/C=C/C3C1O (configuration not stated) | 67 | -7.59
